PubChem BioAssay (NCI)
“And” between values parts separate entries of the source, which are not always exact repeats. Identical values can stand only once. The panel holds about 83,000 compounds, 20% with a hit somewhere; the sample as a whole holds those more often.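 Plates (96-well) were seeded with cells, treated with compound at one concentration, and incubated for 48 hours before percent growth was determined.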 The source made the active and inactive calls. Rule for the calls: active = growth percent below 10; inactive = the rest.

Assays:
Test in all cases: NCI-60 one-dose screen, 48 h (100 = growth as untreated, 0 = no growth, -100 = all killed)
Details in all cases: 10 µM unless noted
NCI-H23 lung = tested on: NCI-H23 lung
NCI-H226 lung = tested on: NCI-H226 lung
NCI-H322M lung = tested on: NCI-H322M lung
HOP-62 NSCLC = tested on: HOP-62 NSCLC
NCI-H460 lung = tested on: NCI-H460 lung
HOP-92 NSCLC = tested on: HOP-92 NSCLC
NCI-H522 lung = tested on: NCI-H522 lung
A549/ATCC NSCLC = tested on: A549/ATCC NSCLC
786-0 renal = tested on: 786-0 renal
COLO 205 colon = tested on: COLO 205 colon
DU-145 prostate = tested on: DU-145 prostate
K-562 leukemia = tested on: K-562 leukemia
MALME-3M melanoma = tested on: MALME-3M melanoma
MDA-MB-231 breast = tested on: MDA-MB-231 breast
RXF 393 renal = tested on: RXF 393 renal
SF-268 CNS = tested on: SF-268 CNS
SF-295 CNS = tested on: SF-295 CNS
SF-539 CNS = tested on: SF-539 CNS
UACC-257 melanoma = tested on: UACC-257 melanoma
M14 melanoma = tested on: M14 melanoma

Measured: growth

CC(=O)Oc1ccc(C2(c3ccc(OC(C)=O)cc3)C(=O)Nc3ccccc32)cc1
4.98% (active) and 17.2% (inactive): COLO 205 colon
inactive: NCI-H23 lung 41.5% and 54.4% | NCI-H226 lung 76.3% and 82.9% | NCI-H322M lung 33.1% and 33.7% | HOP-62 NSCLC 109% and 93.1% | NCI-H460 lung 104% | HOP-92 NSCLC 68.4% and 44.2% | NCI-H522 lung 95.7% and 83.2% | A549/ATCC NSCLC 96.1% and 98% | 786-0 renal 107% and 93% | DU-145 prostate 89% and 89.9% | K-562 leukemia 78.9% and 93.8% | MALME-3M melanoma 128% and 97.8% | MDA-MB-231 breast 95.4% and 87.4% | RXF 393 renal 66.4% and 76.9% | SF-268 CNS 96.7% and 100% | SF-295 CNS 71.8% and 86.3% | SF-539 CNS 97.2% and 92.2% | UACC-257 melanoma 110% and 114%

O=C(O)C(Cc1ccc(OS(=O)(=O)Cc2ccccc2)cc1)NS(=O)(=O)Cc1ccccc1 (stereo not given)
inactive: NCI-H23 lung 105% and 112% | NCI-H226 lung 108% and 109% | NCI-H322M lung 119% and 127% | HOP-62 NSCLC 105% and 118% | NCI-H460 lung 106% and 119% | HOP-92 NSCLC 135% and 102% | NCI-H522 lung 96.6% | A549/ATCC NSCLC 101% and 105% | 786-0 renal 98.9% and 114% | COLO 205 colon 114% | DU-145 prostate 101% and 108% | K-562 leukemia 105% and 101% | MALME-3M melanoma 95.8% and 136% | MDA-MB-231 breast 102% | RXF 393 renal 118% and 126% | SF-268 CNS 105% and 98% | SF-295 CNS 106% and 102% | SF-539 CNS 97.7% and 101% | UACC-257 melanoma 100% and 101%

O=[N+]([O-])c1ccc(NC2CCCCC2)nc1
inactive: NCI-H23 lung 93.2% and 96.9% | NCI-H226 lung 113% and 92.4% | NCI-H322M lung 117% and 105% | HOP-62 NSCLC 94.8% and 101% | NCI-H460 lung 108% and 105% | HOP-92 NSCLC 114% and 81.8% | NCI-H522 lung 95.1% and 92.1% | A549/ATCC NSCLC 101% and 98.5% | 786-0 renal 103% | COLO 205 colon 108% and 102% | DU-145 prostate 96.7% and 119% | K-562 leukemia 108% and 104% | MALME-3M melanoma 118% | MDA-MB-231 breast 95.4% and 114% | RXF 393 renal 126% and 103% | SF-268 CNS 110% and 112% | SF-295 CNS 103% and 102% | SF-539 CNS 99.6% and 110% | UACC-257 melanoma 107% and 106%

Cc1nc2c(=O)[nH]c(=S)[nH]c2[nH]c1=O
inactive: NCI-H23 lung 108% and 101% | NCI-H226 lung 100% and 104% | NCI-H322M lung 98% and 111% | HOP-62 NSCLC 108% and 99.1% | NCI-H460 lung 106% and 110% | HOP-92 NSCLC 111% | NCI-H522 lung 105% and 100% | A549/ATCC NSCLC 103% and 105% | 786-0 renal 112% and 107% | COLO 205 colon 108% and 115% | DU-145 prostate 112% and 119% | K-562 leukemia 102% | MALME-3M melanoma 108% | MDA-MB-231 breast 112% and 102% | RXF 393 renal 111% and 125% | SF-268 CNS 109% and 104% | SF-295 CNS 111% and 94.6% | SF-539 CNS 104% and 99.1% | UACC-257 melanoma 110% and 97.8%

CC1CC(O)CC(C)(C)C1.CC1CC(O)CC(C)(C)C1.CC1CC(O)CC(C)(C)C1.CC1CC(O)CC(C)(C)C1.[Ti] (stereo not given)
inactive: NCI-H23 lung 104% | NCI-H226 lung 97.2% | NCI-H322M lung 105% | HOP-62 NSCLC 103% | NCI-H460 lung 109% | HOP-92 NSCLC 99.2% | NCI-H522 lung 112% | A549/ATCC NSCLC 92.6% | 786-0 renal 107% | COLO 205 colon 108% | DU-145 prostate 121% | K-562 leukemia 98.2% | MALME-3M melanoma 103% | MDA-MB-231 breast 96.2% | RXF 393 renal 112% | SF-268 CNS 115% | SF-295 CNS 102% | SF-539 CNS 107% | UACC-257 melanoma 113%

O=C1c2ccccc2CN1c1ccccc1
inactive: NCI-H23 lung 94.2% | NCI-H226 lung 98.8% | NCI-H322M lung 107% | HOP-62 NSCLC 107% | NCI-H460 lung 103% | HOP-92 NSCLC 104% | NCI-H522 lung 74.7% | A549/ATCC NSCLC 91.4% | 786-0 renal 94.7% | COLO 205 colon 105% | DU-145 prostate 115% | K-562 leukemia 94.2% | MALME-3M melanoma 118% | MDA-MB-231 breast 95.4% | RXF 393 renal 105% | SF-268 CNS 107% | SF-295 CNS 104% | SF-539 CNS 102% | UACC-257 melanoma 103%

COC(=O)c1nc(N)nc(C(=O)OC)c1C(=O)c1ccc(F)cc1
inactive: NCI-H23 lung 105% | NCI-H226 lung 110% | NCI-H322M lung 108% | HOP-62 NSCLC 113% | NCI-H460 lung 117% | HOP-92 NSCLC 101% | NCI-H522 lung 103% | A549/ATCC NSCLC 114% | 786-0 renal 108% | COLO 205 colon 117% | DU-145 prostate 111% | K-562 leukemia 109% | MALME-3M melanoma 104% | MDA-MB-231 breast 103% | RXF 393 renal 104% | SF-268 CNS 103% | SF-295 CNS 101% | SF-539 CNS 103% | UACC-257 melanoma 110%

CC(C)(C)C1=CC(=O)C(C(C)(C)C)=CC1=O
inactive: NCI-H23 lung 84.3% and 103% | NCI-H226 lung 90.3% and 102% | NCI-H322M lung 104% and 102% | HOP-62 NSCLC 90.2% and 97.8% | NCI-H460 lung 99.7% | HOP-92 NSCLC 83.8% and 100% | NCI-H522 lung 82.5% and 88.9% | A549/ATCC NSCLC 98.5% and 91% | 786-0 renal 93.3% and 105% | COLO 205 colon 116% | DU-145 prostate 120% and 98.9% | K-562 leukemia 105% and 107% | MALME-3M melanoma 94.5% and 107% | MDA-MB-231 breast 107% and 109% | RXF 393 renal 90.2% and 105% | SF-268 CNS 108% and 94.3% | SF-295 CNS 99.6% and 104% | SF-539 CNS 87.3% and 108% | UACC-257 melanoma 90.5% and 85%

Cc1ccc2cccc([N+](=O)[O-])c2n1
inactive: NCI-H23 lung 108% and 95% | NCI-H226 lung 101% | NCI-H322M lung 110% and 90.5% | HOP-62 NSCLC 103% and 95.1% | NCI-H460 lung 117% and 107% | HOP-92 NSCLC 123% and 96.2% | NCI-H522 lung 90.2% and 93.8% | A549/ATCC NSCLC 103% and 104% | 786-0 renal 118% and 98.3% | COLO 205 colon 104% and 106% | DU-145 prostate 116% and 109% | K-562 leukemia 91% and 88.7% | MALME-3M melanoma 99.1% and 108% | MDA-MB-231 breast 107% and 104% | RXF 393 renal 119% and 110% | SF-268 CNS 103% | SF-295 CNS 108% and 110% | SF-539 CNS 105% and 103% | UACC-257 melanoma 102% and 107% | M14 melanoma 121% and 97.9%

O=C(O)c1cccc(Br)c1
inactive: NCI-H23 lung 111% and 102% | NCI-H226 lung 98.5% | NCI-H322M lung 96.4% and 95.8% | HOP-62 NSCLC 95.5% and 100% | NCI-H460 lung 115% and 105% | HOP-92 NSCLC 101% and 102% | NCI-H522 lung 103% and 85.5% | A549/ATCC NSCLC 98.8% and 87% | 786-0 renal 96.4% and 96.8% | COLO 205 colon 115% | DU-145 prostate 113% and 114% | K-562 leukemia 89.4% and 93.6% | MALME-3M melanoma 99.5% and 107% | MDA-MB-231 breast 97.9% and 114% | RXF 393 renal 108% and 107% | SF-268 CNS 101% and 102% | SF-295 CNS 94.3% and 98.2% | SF-539 CNS 94% and 98.7% | UACC-257 melanoma 97.6% and 85.2%

Cc1c(O)nc(N)[nH]c1=O
inactive: NCI-H23 lung 93.8% | NCI-H226 lung 106% | NCI-H322M lung 104% | HOP-62 NSCLC 99.7% | NCI-H460 lung 104% | HOP-92 NSCLC 108% | NCI-H522 lung 99.5% | A549/ATCC NSCLC 99.9% | 786-0 renal 114% | COLO 205 colon 116% | DU-145 prostate 119% | K-562 leukemia 118% | MALME-3M melanoma 109% | MDA-MB-231 breast 104% | RXF 393 renal 118% | SF-268 CNS 123% | SF-295 CNS 97.4% | SF-539 CNS 106% | UACC-257 melanoma 105%
